A word on the viability: it is a read-out of living cells in per cent, often relative to untreated cells. What is called inhibition is the relative decrease from the control value, in per cent.

15 compounds from PubChem BioAssay can be followed below.

For some assays here: Results with a measured potency or affinity are listed apart. Active and inactive are the calls of the source.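 How the source made its calls, unless noted: active means compounds killing one labelled cell type while sparing the other, by normalised counts and ratio limits, not self-fluorescent; inactive means the rest.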

Test [1] in a line: liver-stage malaria parasite growth inhibition, primary screen, cell-based, HepG2, luciferase luminescence, HepG2 viability (AID 624349; in the data active means parasite load remaining mostly below about 12%, no sharp cut-off; inactive means mostly above about 10%;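 further: 100% = mean of DMSO negative control wells on the same plate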). Conditions: P. berghei liver stage in HepG2, luciferase luminescence, concentration not given here; parasite load remaining: stronger effect = lower value; viability: measured here: HepG2 viability without parasites.
Test [2] in a line: differential killing of epithelial or mesenchymal cells, primary screen, imaging, PC-3E GFP, TEM4-18 mCherry, co-culture (AID 1345086).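 On all read-outs here: cells exposed to compound for 72 h before imaging.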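 On red/green cell ratio (normalised): normalised mesenchymal count divided by normalised epithelial count so high means epithelial killing.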 Conditions: imaging cell counts, at 1 µM; for red/green cell ratio (normalised): actives lie on both sides, counts scaled to control wells, 1 = unselective.
Test [3] in a line: sensitizers of A549 cells to miR-34 induction, primary screen, imaging, A549 dox-inducible miR-34, nuclei and caspase counts (AID 1347080;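 active means compounds whose cell count with miR-34 switched on is under 0.7 times the count with it off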). Conditions: A549 miR-34 inducible, Hoechst nuclei count, 48 h.
The target of test [4] is Mitogen-activated protein kinase 7 (Homo sapiens) (UniProt Q13164). Briefly: ERK5 transactivation activators in reporter cells, primary screen, cell-based, HTS (AID 1508626;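 active means luciferase signal above three times the same-plate solvent-only control wells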;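 further: luciferase driven by Gal4-ERK5 fusion binding five Gal4 sites before minimal TATA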). Conditions: HeLa Gal4-ERK5 transactivation, 18 h, at 5 µM, stronger effect = higher value.
The nature of test [5]: polyglutamine-triggered caspase-3 activation inhibitors, cell-based (AID 1583). Conditions: polyglutamine-induced caspase-3 activation, cell assay; stronger effect = higher value;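 tested at 10 µM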.
Test [6] in a line: suppressors of polyQ aggregation in yeast, 75Q-TubU reporter (AID 1593). Conditions: Yeast 75Q polyglutamine aggregation reporter.
The nature of test [7]: rescue of polyQ-huntingtin neuronal dysfunction in worms, whole organism, C. elegans mechanosensory neurons, N-terminal huntingtin (AID 1599). As to conditions: touch response, stronger effect = higher value.
Test [8] is described as follows: inhibitors of mitochondrial cytochrome c release, biochemical, purified mitochondria (AID 1603).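 Further: mouse liver mitochondria challenged with calcium chloride; signal normalized to the plate average as 100%.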 As to conditions: stronger effect = lower value.
Test [9] in a line: inhibitors of polyQ protein aggregation (AID 1604). As to conditions: polyglutamine-induced protein aggregation inhibition assay; stronger effect = higher value; tested at 2.5 µM.
A short description of test [10]: enhancers of glutamate uptake in motor neurons, MN-1 cell line (AID 1612).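 Further: tested at 1 µM final; 0% = mean of DMSO vehicle wells on each plate; positive means more glutamate uptake than control and negative means less.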 Conditions: MN-1 motor neuron cells, stronger effect = higher value.
A short description of test [11]: reducers of polyQ inclusions in PC12 cells, cell-based, NGF-treated PC12, GFPQ80 (AID 1614).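 Further: lower means fewer inclusions and 0 means no inclusions at all.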 Conditions: PC12 NGF-treated GFP-polyQ80 inclusion reduction.
Test [12] in a line: suppressors of polyglutamine aggregation in yeast, 75Q-TubH (AID 1616). Conditions: S. cerevisiae 75Q-TubH polyglutamine aggregation suppression; stronger effect = higher value.
Test [13] has as its target NAD(+) hydrolase SARM1 (Homo sapiens) (UniProt Q6SZW1). Briefly: SARM1 TIR NADase inhibitors, cell lysate, NAD-Glo luminescence (AID 1508614;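 active means compound whose remaining NAD level is above about 45 nM, limit read from the data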). As to conditions: SAM-TIR HEK293T lysate NADase, at 1 µM, stronger effect = higher value.
The mark [14] stands for this setting: measured here: epithelial PC-3E GFP cell survival.
The mark [15] stands for this setting: measured here: mesenchymal TEM4-18 mCherry cell survival.

Sequence of Mitogen-activated protein kinase 7 (Homo sapiens) (Q13164 whole entry, looked up, the tested form may be a part): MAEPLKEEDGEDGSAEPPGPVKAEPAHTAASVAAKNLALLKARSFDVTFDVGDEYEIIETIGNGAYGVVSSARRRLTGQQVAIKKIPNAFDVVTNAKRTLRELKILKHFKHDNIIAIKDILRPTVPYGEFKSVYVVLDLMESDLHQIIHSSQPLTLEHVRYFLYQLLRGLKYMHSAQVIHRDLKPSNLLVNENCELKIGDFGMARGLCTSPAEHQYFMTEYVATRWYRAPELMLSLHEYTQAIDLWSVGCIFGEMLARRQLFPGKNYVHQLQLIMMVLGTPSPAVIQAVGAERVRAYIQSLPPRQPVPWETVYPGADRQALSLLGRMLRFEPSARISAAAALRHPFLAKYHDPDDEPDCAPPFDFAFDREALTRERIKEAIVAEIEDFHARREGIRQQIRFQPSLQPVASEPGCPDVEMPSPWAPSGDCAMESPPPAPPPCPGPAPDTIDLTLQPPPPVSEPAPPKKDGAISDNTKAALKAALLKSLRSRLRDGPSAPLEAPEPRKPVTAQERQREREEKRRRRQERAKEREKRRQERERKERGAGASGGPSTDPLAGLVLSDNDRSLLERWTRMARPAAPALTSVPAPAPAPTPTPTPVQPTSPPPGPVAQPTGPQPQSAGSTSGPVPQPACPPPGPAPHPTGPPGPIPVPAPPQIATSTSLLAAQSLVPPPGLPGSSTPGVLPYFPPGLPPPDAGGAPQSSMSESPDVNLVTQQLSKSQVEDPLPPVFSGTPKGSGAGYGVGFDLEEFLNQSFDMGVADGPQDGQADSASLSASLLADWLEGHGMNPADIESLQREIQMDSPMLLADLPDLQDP
Sequence of NAD(+) hydrolase SARM1 (Homo sapiens) (Q6SZW1 whole entry, looked up): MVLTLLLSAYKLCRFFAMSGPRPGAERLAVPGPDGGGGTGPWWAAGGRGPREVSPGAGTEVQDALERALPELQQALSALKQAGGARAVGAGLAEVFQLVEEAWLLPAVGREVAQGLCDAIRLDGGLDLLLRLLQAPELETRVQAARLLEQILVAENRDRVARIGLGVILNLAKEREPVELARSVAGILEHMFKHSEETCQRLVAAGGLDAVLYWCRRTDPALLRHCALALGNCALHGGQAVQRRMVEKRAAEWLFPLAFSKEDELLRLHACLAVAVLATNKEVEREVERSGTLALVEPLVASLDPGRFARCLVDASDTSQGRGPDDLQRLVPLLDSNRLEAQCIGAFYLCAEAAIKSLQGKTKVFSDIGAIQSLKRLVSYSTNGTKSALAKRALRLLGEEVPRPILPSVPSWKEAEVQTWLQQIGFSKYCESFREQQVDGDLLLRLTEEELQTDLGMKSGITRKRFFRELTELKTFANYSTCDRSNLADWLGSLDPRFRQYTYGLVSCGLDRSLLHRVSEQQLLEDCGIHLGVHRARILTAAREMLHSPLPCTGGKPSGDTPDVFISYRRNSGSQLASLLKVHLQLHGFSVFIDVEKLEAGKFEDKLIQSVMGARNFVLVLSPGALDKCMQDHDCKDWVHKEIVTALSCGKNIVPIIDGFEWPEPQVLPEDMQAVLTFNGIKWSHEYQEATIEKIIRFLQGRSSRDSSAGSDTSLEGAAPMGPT

For `CC(C)(C)NCC(O)COc1cccc2c1CCCC2=O` (centres undefined), the parasite load remaining in test [1] was 76.4% (inactive). Moreover, in [1], the viability amounted to 103%. Moreover, the red/green cell ratio (normalised) in [2] was 1.02 (inactive). The normalised cell number was 1.01 in test [2] (setting [14]) and 1.03 in test [2] (setting [15]). The fold change was 0.83 (inactive) in test [3] (stronger effect = lower value, cell number ratio, induced over uninduced) and 2.71 in test [3] (measured here: relative caspase fold change +Dox/-Dox). Moreover, the cell count came to 11300 in test [3] (measured here: total cells with miR-34 induction, stronger effect = lower value) and 13600 in test [3] (measured here: total cells without miR-34 induction).
Regarding `COc1ccc(/C=C/C(=O)c2cc(O)ccc2O)cc1`, the red/green cell ratio (normalised) in test [2] is 0.92 (inactive). Moreover, the normalised cell number in test [2] (setting [14]) turned out to be 1.12; in test [2] (setting [15]) it was 1.03. Further, the luciferase signal in [4] is 80 AU (inactive).
On the same counts, the results for `COc1ccc(-c2cc(=O)c3c(O)cc(OC)c(OC)c3o2)c(OC)c1` are 1.02 (inactive), 0.97, 0.99 and 108 AU (inactive).
Take `C[C@]12CCC3c4ccc(OC(=O)c5ccccc5)cc4CCC3C1CCC2=O` (some centres undefined): the red/green cell ratio (normalised) in test [2] was 0.85 (inactive). Moreover, the normalised cell number came to 1.24 in test [2] (setting [14]) and 1.05 in [2] (setting [15]). The luciferase signal in [4] was 40 AU (inactive).
On to `CC1(C)CC[C@]2(C(=O)O)CC[C@]3(C)C(=CCC4[C@@]5(C)CC[C@@H](O)C(C)(C)C5CC[C@]43C)C2C1` (some centres undefined), for which the red/green cell ratio (normalised) in test [2] was 1 (inactive). For the same compound, the normalised cell number in [2] (setting [14]) was determined as 0.94; in [2] (setting [15]), 0.95. Besides, in test [4], the luciferase signal was 16 AU (inactive).
In the case of `CC(=O)O[C@@H]1CC2C(C)(C)C(=O)C3OC3[C@]2(C)C2CC[C@@]3(C)[C@H](c4ccoc4)OC(=O)C4OC43[C@@]21C` (some centres undefined), the red/green cell ratio (normalised) in test [2] is 1.04 (inactive). For the same compound, the normalised cell number in test [2] (setting [14]) turned out to be 1.01; in test [2] (setting [15]) it was 1.05. The luciferase signal in [4] was 4 AU (inactive).
Turning to `CC(=O)OC/C=C(\C)CC/C=C(\C)CC/C=C(\C)CC/C=C(\C)CC/C=C(\C)CC/C=C(\C)CC/C=C(\C)CC/C=C(\C)CCC=C(C)C`, the red/green cell ratio (normalised) in test [2] is 0.99 (inactive). For the same compound, the normalised cell number was 1.05 in [2] (setting [14]) and 1.04 in test [2] (setting [15]). The luciferase signal in test [4] was 84 AU (inactive).
The corresponding values for `CNc1ccccc1C(=O)N1CCc2c([nH]c3ccccc23)C1=O` are 1.01 (inactive), 0.95, 0.96 and 56 AU (inactive).
`O=C(/C=C/c1ccccc1)c1ccc(O)cc1O`: in test [2], the red/green cell ratio (normalised) is 0.95 (inactive). For the same compound, the normalised cell number in test [2] (setting [14]) amounted to 1.05; in test [2] (setting [15]), 1. Also, the luciferase signal in [4] is 52 AU (inactive).
`COc1ccc(/C=C/C(=O)c2ccc(O)cc2O)cc1`: in [2], the red/green cell ratio (normalised) was 1.07 (inactive). The normalised cell number in test [2] (setting [14]) was 0.93; in test [2] (setting [15]) it was 0.99. Moreover, the luciferase signal in [4] was 100 AU (inactive).
As to `CNC(C)[C@@H]1CC[C@@H](N)[C@@H](OC2[C@@H](N)C[C@@H](N)[C@H](OC3OC[C@](C)(O)[C@H](NC)[C@H]3O)[C@H]2O)O1` (some centres undefined), the inhibition in test [5] is -0.7%. The compound further registered a score in test [6] of 1.63. For the same compound, the rescue above control in [7] is -1.8. Moreover, the cytochrome c release ratio in [8] amounted to 2.33. The compound also showed an inhibition of aggregation in test [9] of 66.7%. For the same compound, the glutamate uptake change in test [10] worked out at 1.4%. For the same compound, the inclusion score in test [11] came to 2. In addition, the aggregation suppression score in test [12] came to 1.62. Besides, the red/green cell ratio (normalised) in test [2] was 1.29 (inactive). Also, the normalised cell number stood at 1.02 in test [2] (setting [14]) and 1.32 in [2] (setting [15]). Besides, the remaining NAD in test [13] is 10 nM (inactive). Further, the luciferase signal in test [4] was 28 AU (inactive).
With `O=c1cc(-c2ccc(O)cc2)oc2cc(O)ccc12`, the red/green cell ratio (normalised) in [2] is 0.77 (inactive). Further, the normalised cell number in test [2] (setting [14]) stood at 1.28; in [2] (setting [15]), 0.98. In test [4], the luciferase signal is 180 AU (active).
Take `CC1(C)C(=O)[C@@H]2C[C@@]3(O)C4=CC(=O)O[C@@H](c5ccoc5)[C@]4(C)CCC3C(C)(C2=O)[C@H]1CC(=O)O` (some centres undefined): the red/green cell ratio (normalised) in test [2] was 1 (inactive). Moreover, the normalised cell number in test [2] (setting [14]) and in test [2] (setting [15]) was 1.01 throughout. For the same compound, the luciferase signal in test [4] is 20 AU (inactive).
`C=C[C@@]1(C)CC(=O)[C@@]2(O)[C@](C)(O1)[C@@H](O)[C@@H](O)C1C(C)(C)CC[C@H](O)[C@@]12C` (some centres undefined): the red/green cell ratio (normalised) in test [2] is 1.15 (inactive). The results for the normalised cell number in test [2] (setting [14]) and in test [2] (setting [15]) were 0.91 and 1.05, respectively. Further, in [4], the luciferase signal is 80 AU (inactive).
Turning to `C=C[C@@H](C1=CC(=O)C(OC)=C(OC)C1=O)c1ccccc1`, the red/green cell ratio (normalised) in test [2] was 0.99 (inactive). Further, the normalised cell number in test [2] (setting [14]) and in test [2] (setting [15]) was 1.04 in each case. For the same compound, the luciferase signal in test [4] is 136 AU (inactive).
